The structures appear in SMILES notation. In all, about 290,000 compounds went through this assay and about 2,700 (0.93%) were called active. No rule for the calls is given here. The entries come from a sample that favours actives as a whole.

In the test the target is Eukaryotic translation initiation factor 4H (Homo sapiens) (UniProt Q15056). Put plainly: eIF4H binding inhibition – biochemical, uHTS, fluorescence polarization, translation initiation inhibitor project, primary screen (AID 2012).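 Also: calls also rest on retests at 20 µM and on dose response follow-up.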 Particulars: eIF4H fluorescence polarization binding assay, stronger effect = higher value.

What is called inhibition is the drop in the measured response relative to a control, in per cent. For the compound `COc1cc([C@H](Cc2ccccc2)NC(C)=O)oc(=O)c1`, the inhibition (at 35 µM) was 100% (active).

With `CCOc1ccc(NC(=S)N2CCC(NC(=O)c3ccccc3)CC2)cc1`, under “at 35 µM”, the inhibition is -8.9% (inactive).

On to `COc1ccccc1C(=O)COC(=O)CNS(=O)(=O)c1ccc(NC(C)=O)cc1`, for which the inhibition (at 35 µM) is -9.9% (inactive).

As to `CS(=O)(=O)Nc1ccccc1N=C(c1ccccc1)c1ccccc1`, the inhibition (at 35 µM) is 1.1% (inactive).

Regarding `COc1ccccc1NC(=O)CCC(=O)OC(C)C(=O)c1ccccc1` (centres undefined), the inhibition (at 35 µM) was 1.3% (inactive).

In the case of `COc1ccc(NC2=CC(=S)NC(C)(C)C2)cc1`, the inhibition was 67.8% (active) (at 35 µM) and 62.7% (confirmation average, at 20 µM).

In the case of `CC(Oc1cc2oc(=O)c3c(c2cc1Cl)CCCC3)C(=O)NCc1ccncc1` (centres undefined), the inhibition (at 35 µM) was -3.9% (inactive).

Turning to `Cc1ccc(CCC(=O)Nc2ncc(Cc3cc(Cl)ccc3Cl)s2)o1`, the inhibition (at 35 µM) is 1.5% (inactive).

Turning to `COc1ccc(C2NC(=O)c3ccccc3N2)cc1` (centres undefined), the inhibition (at 35 µM) is 7.1% (inactive).

Turning to `Oc1ccc(N=Cc2sc3ccccc3c2Cl)cc1`, the inhibition (at 35 µM) is 105% (active) and the inhibition (confirmation average, at 20 µM) came out at 73.8%.

As to `C=CCNc1nnc(SCC(=O)N2CCCCC2)c2ccccc12`, the inhibition runs as follows: (at 35 µM) 85.7% (active); (confirmation average, at 20 µM) 54.5%.

In the case of `Cc1cc(OC(=O)c2c(Cl)cccc2Cl)nc(C)n1`, the inhibition (at 35 µM) is -11.4% (inactive).

Consider `COc1cc(C(=O)OCC(=O)NC(C)CCc2ccccc2)cc(OC)c1OC` (centres undefined), for which the inhibition (at 35 µM) is 5.2% (inactive).

With `CCSc1nnc(NC(=O)c2ccc(C)cc2)s1`, where the note is “at 35 µM”, the inhibition was -9.1% (inactive).

Consider `Nc1nc(-c2ccccc2)cc(-c2ccccc2)n1`, for which the inhibition (at 35 µM) was 0.4% (inactive).

With `CCN(CC)C(=O)CSC(Nc1cccc(F)c1)=C(C#N)C#N`, the inhibition reads like this: (at 35 µM) 63% (active); (confirmation average, at 20 µM) 56.7%.

Turning to `Cc1cccc(NC(=O)/C=C/c2ccc3c(c2)OCO3)n1`, the inhibition (at 35 µM) was -2.1% (inactive).

As for `Cc1ccsc1-c1cc(C(=O)O)c2c(ccc3ccccc32)n1`, under “at 35 µM”, the inhibition is 30.1% (inactive).

Turning to `Cc1ccc(NS(=O)(=O)c2ccc(F)cc2)nc1`, the inhibition (at 35 µM) was -7.9% (inactive).

As for `O=C(Nc1ccc(Cl)c(Cl)c1)c1ccccc1NC(=O)C1CC=CCC1C(=O)O` (centres undefined), the inhibition (at 35 µM) is -5.2% (inactive).

Turning to `Cn1c(=O)n(Cc2ccco2)c(=N)c2c3c(sc21)CCCC3`, the inhibition (at 35 µM) was -14.4% (inactive).

Turning to `Cc1cc(/C=C2\SC(=O)N(C)C2=O)c(C)n1-c1cccc(C(=O)O)c1`, the inhibition (at 35 µM) was 89.5% (active).

In the case of `CC(=O)N(CN1C(=O)C2C3C=CC(C3)C2C1=O)c1cccc(Cl)c1` (centres undefined), the inhibition by setting is: (at 35 µM) -5.8% (active); (confirmation average, at 20 µM) 61.4%.

For `COc1ccc(N2C(=O)C3CCCN3C2c2cccc(OC)c2)cc1` (centres undefined), the inhibition (at 35 µM) is -6.3% (inactive).

As for `COc1cccc(NC(=O)c2ccccc2N(Cc2ccccc2)S(C)(=O)=O)c1`, the inhibition (at 35 µM) is -8.4% (inactive).

On to `C=CCNC(=O)/C=C/c1ccc(C(C)C)cc1`, for which, for the setting “at 35 µM”, the inhibition was 3.9% (inactive).

As to `COc1cc(/C=N/NC(=O)c2cc(C)n(-c3ccc(F)cc3)c2C)cc(OC)c1O`, the inhibition (at 35 µM) was 0.7% (inactive).

In the case of `O=C(OCc1ccc(-c2ccccc2)cc1)c1cccc(O)c1`, for the setting “at 35 µM”, the inhibition is -0.5% (inactive).

With `Nc1ncc(CN2CCCC(C(=O)Nc3ccc(-c4ccco4)cc3)C2)cn1` (centres undefined), for the setting “at 35 µM”, the inhibition was -17.3% (inactive).

On to `CCC1C(=O)NCCN1C(=O)c1ccc2nc(Cc3ccc(OC)cc3)oc2c1` (centres undefined), for which the inhibition (at 35 µM) was -1.1% (inactive).

As for `COc1ccc(CNC(=O)c2cc3c(=O)n4ccccc4nc3n(CC3CCCO3)c2=N)cc1` (centres undefined), the inhibition (at 35 µM) is -5.4% (inactive).

Consider `CCc1c(-c2ccccc2)nc(N)c(C#N)c1-c1cccs1`, for which the inhibition (at 35 µM) is -8.4% (inactive).

For the compound `Cc1ccc(N2C(=O)C3C4C=CC(CC4)C3C2=O)cc1Br` (centres undefined), the inhibition (at 35 µM) is -2.9% (inactive).

On to `Cc1ccc(N=C2NC(=O)/C(=C/C=C/c3ccco3)S2)cc1C`, for which the inhibition was 75.9% (active) (at 35 µM) and 90.3% (confirmation average, at 20 µM).

With `CCc1nc(N2CCN(C(C)=O)CC2)c2c3c(sc2n1)CCCC3`, the inhibition (at 35 µM) is -5.1% (inactive).

Turning to `Cc1cc2ccccc2n1CCNC(=O)COc1ccc2ccccc2c1`, the inhibition (at 35 µM) is 21% (inactive).

Consider `Cc1ccc2c(c1)N(CC(=O)N1CCC(C)CC1)C(=O)c1cccnc1O2`, for which, where the note is “at 35 µM”, the inhibition was -17.4% (inactive).

As to `O=C(COc1ccc(Cl)cc1)Nc1ccccc1CO`, the inhibition (at 35 µM) is -15.9% (inactive).

For the compound `Cn1cccc1/C=C1\SC(=O)N(CC(=O)Nc2ccc(F)cc2)C1=O`, under “at 35 µM”, the inhibition is 1.6% (inactive).

Take `O=C(N/N=C/c1c(Cl)[nH]c2ccccc12)c1sc2ccccc2c1Cl`: for the setting “at 35 µM”, the inhibition was -8.2% (inactive).

Consider `O=C(CN1CCC(NC(=O)Nc2ccccc2)CC1)Nc1cccc([N+](=O)[O-])c1`, for which, where the note is “at 35 µM”, the inhibition is -3.5% (inactive).

As for `CCOC(=O)C1=C(C)NC(=S)NC1c1cccs1` (centres undefined), the inhibition (at 35 µM) is -5% (inactive).

As for `CCN(CC(=O)NCc1cccs1)C(=O)c1cccc(S(=O)(=O)Nc2ccccc2OC)c1`, the inhibition (at 35 µM) is 35.7% (active) and the inhibition (confirmation average, at 20 µM) was 53.9%.

Regarding `Cn1c(CCNS(=O)(=O)c2ccc(F)cc2)nnc1SCc1cccnc1`, the inhibition (at 35 µM) was -0.9% (inactive).

With `Cc1ccc(NC(=O)c2ccc(Oc3ncccn3)cc2)cc1`, the inhibition (at 35 µM) is 0.1% (inactive).

On to `O=C1CCCC(O)=C1N=Nc1ccc(S(=O)(=O)N2CCOCC2)cc1`, for which the inhibition (at 35 µM) is 27.7% (inactive).

In the case of `O=[N+]([O-])c1cc([N+](=O)[O-])c(Oc2cc(F)cc(F)c2F)cc1NN1CCCCC1`, the inhibition (at 35 µM) was 0.2% (inactive).

These data come from PubChem BioAssay AID2012 (Sanford-Burnham Center for Chemical Genomics, 2009).
